Source: PubChem (National Center for Advancing Translational Sciences (NCATS))
An excerpt weighted towards active compounds, which were near 8.6% of everything screened.
MARV entry inh – Marburg virus entry inhibition | Marburg virus pseudotype entry/binding inhibition, cell-based | Potency, µM (highest dose often 49.2 µM), hits mostly inhibitors | 6.5% of 18,000 active
Lassa entry – blocks Lassa virus binding or cell entry; AID 720533; 4.1% of 18,000 active; Potency, µM (top dose mostly 49.2 µM), hits mostly inhibitors; Lassa virus pseudotyped entry inhibition, cell-based qHTS
Each line names hits and unclear results; the compound was inactive in the other large screens; ! = repeats disagree. The call rests on the fitted dose curve; tested in HEK293 cells.

CCN(CC)CCC[C@H](C)Nc1ccnc2cc(Cl)ccc12	none
COC(=O)c1cc(CNC(=O)c2ccccn2)cc(NC(=O)c2ccccc2OC)c1	none
OC[C@@H]1O[C@H](OC2[C@@H](O)[C@@H](O)C(O)O[C@@H]2CO)[C@H](O)[C@@H](O)[C@@H]1OC1O[C@H](CO)[C@@H](O)[C@H](O)[C@@H]1O (stereo partly drawn)	none
C=C[C@@]1(C)CC(=O)[C@]2(O)[C@@]3(C)[C@H](O)CCC(C)(C)[C@@H]3[C@H](O)[C@H](OC(C)=O)[C@@]2(C)O1	none
COc1ccc2c3c([nH]c2c1)[C@@H]1C[C@@H]2[C@@H](C[C@H](O)[C@H](OC)[C@H]2C(=O)O)CN1CC3	none
OCCN1CCN(CC/C=C2/c3ccccc3Sc3ccc(C(F)(F)F)cc32)CC1	MARV entry inh 5.6µM, Lassa entry 13µM
Cc1c2ccncc2c(C)c2c1[nH]c1ccccc12	MARV entry inh 4.5µM
COC(=O)[C@@H]1C2CC3c4[nH]c5cc(OC)ccc5c4CCN3CC2C[C@H](OC(=O)c2cc(OC)c(OC)c(OC)c2)C1OC (stereo partly drawn)	MARV entry inh 13µM, Lassa entry inconclusive
CC(C)=CCCC(C)=CCN1C(=O)[C@@]2(CC(C)=C[C@@H](COCc3ccccc3)O2)c2ccccc21	none
Cc1cccc(CNc2ccnc(-c3ccccc3CN(C)C)n2)c1	MARV entry inh 11µM, Lassa entry inconclusive
N#Cc1cccc(Nc2nccc(-c3cnn4ncccc34)n2)c1	MARV entry inh 0.025µM (no result: Lassa entry)
CCCC=Cc1ccc(CN2C(C)C(=O)N(Cc3cn(CCOCOC)nn3)CCS2(=O)=O)cc1 (stereo not drawn)	none (no result: Lassa entry)
[O]=[Cd]	none
CN1C[C@H](C(=O)N[C@@]2(C)O[C@@]3(O)C4CCCN4C(=O)C(Cc4ccccc4)N3C2=O)C[C@H]2c3cccc4[nH]cc(c34)C[C@H]21 (stereo partly drawn)	none
NCCC[C@@H](CC(=O)N[C@@H]1CCCC[C@H]1C(=O)N[C@H](CC(=O)N[C@@H](CCC(=O)O)CC(=O)O)Cc1c[nH]c2ccccc12)NC(=O)C[C@H](CO)NC(=O)[C@@H]1CNCC[C@H]1N	none
C=Cc1ccc(C(=O)N2CCc3c(cnc(C)c3CNC(=O)c3ccc4c(c3)OCO4)C2)cc1	none
O=C(O)c1cccnc1Nc1cccc(C(F)(F)F)c1	none
O=C(O)COc1ccc(CCNS(=O)(=O)c2ccccc2)s1	none
Cn1ccc2c(C=Cc3ccc(F)cc3)cc3c(c21)C1CCC3C1 (stereo not drawn)	none
CC(=O)c1ccc2c(c1)N(CCCN1CCN(CCO)CC1)c1ccccc1S2	MARV entry inh 10µM, Lassa entry 28µM
C[N+]1(C)CC[C@@H](OC(=O)[C@@](O)(c2ccccc2)C2CCCC2)C1	none
O=C(O)COc1cccc2c1CCC=C2CCO/N=C(\c1ccccc1)c1cccnc1	none
CCCCC/C=C\C/C=C\C/C=C\C/C=C\CCCC(=O)N(Cc1ccc(O)c(Cl)c1)Cc1ccc(O)c(Cl)c1	MARV entry inh inconclusive, Lassa entry 0.079µM
C=C1CC[C@H](O)C/C1=C/C=C1\CCC[C@]2(C)C([C@H](C)CCCC(C)(C)O)CC[C@@H]12 (stereo partly drawn)	Lassa entry inconclusive
CCCCC/C=C\C/C=C\C/C=C\C/C=C\CCCCCC(=O)NCCc1ccc(O)c(O)c1	none
COc1ccc([C@]23Cc4cc(OC)c(OC)cc4[C@H](O2)c2c(c4ccccc4oc2=O)O3)cc1	none
C[C@]12CC[C@H]3[C@@H](CC=C4C[C@@H](O)CC[C@@]43C)[C@@H]1CC[C@@H]2O	none
CCCCC[C@H](O)CC(=O)CCc1ccc(O)c(OC)c1	none
CC(C)CCOC(=O)c1ccc(N(C)C)cc1	none
Cn1cc(C(=O)OCC2CCN(CCNS(C)(=O)=O)CC2)c2ccccc21	MARV entry inh inconclusive
CCC1OC(=O)C(C)[C@@H](O[C@H]2C[C@@](C)(OC)C(O)C(C)O2)C(C)[C@@H](O[C@@H]2OC(C)CC(N(C)C)C2O)[C@@](C)(O)CC(C)CN(C)C(C)C(O)[C@]1(C)O (stereo partly drawn)	MARV entry inh 0.63µM, Lassa entry inconclusive
O=C(c1cscn1)N1CCOc2ccc(CN3CCC(Oc4cccnc4)CC3)cc2C1	none
Cc1cccc(CNc2nc(-c3ccccc3CN(C)C)nc3ccccc23)c1	MARV entry inh 11µM, Lassa entry inconclusive
C=C1C[C@@]23C[C@@]1(O)CC[C@@H]2[C@]12C=C[C@@H](O)[C@](C)(C(=O)O1)[C@@H]2[C@@H]3C(=O)O	none
CCN(CC)CCOc1ccc2nc(N(C)C)sc2c1	none
CC[C@@H](C)[C@H](NS(=O)(=O)c1cccc2ccccc12)C(=O)N[C@H](C=O)Cc1c[nH]c2ccccc12	MARV entry inh 3.5µM, Lassa entry inconclusive
COc1ccccc1-c1nc(NCc2ccccc2)c2ccccc2n1	MARV entry inh 13µM, Lassa entry 14µM
COCCN1C(=O)NC(c2ccco2)C(C(=O)OC)=C1C (stereo not drawn)	none
Fc1ccc(-c2ncn(C3CCNCC3)c2-c2ccnc(Oc3ccc(Oc4ccccc4)cc3)n2)cc1	MARV entry inh 8.9µM, Lassa entry inconclusive
O=C(O)c1ccccc1-c1c2ccc(=O)cc-2oc2cc(O)ccc12	none
CCCC[C@@H](C=O)NC(=O)[C@H](CC(C)C)NC(=O)OCc1ccccc1	MARV entry inh inconclusive, Lassa entry 20µM
CC(C)[C@H](NC(=O)[C@H](CC(=O)O)NC(=O)CNC(=O)[C@@H](N)CCCN=C(N)N)C(=O)O	none
CCCCCCCCCCCCOCCOCCOCCOCCO	none
COC(=O)c1c(OCc2ccccn2)cc(=O)n2c1CCN(Cc1cccc(C(F)(F)F)c1)CC2	none
COc1ccc2c(c1)C(=O)[C@H](OC(=O)NCc1ccco1)[C@@H](c1ccc(OC)c(Br)c1)O2	none
COC(=O)[C@]1(C)CC[C@@]2(C)CC[C@@]3(C)C4=CC=C5C(=CC(=O)C(O)=C5C)[C@@]4(C)CC[C@@]3(C)C2C1 (stereo partly drawn)	MARV entry inh 3.5µM, Lassa entry 5.6µM
COc1cc(=O)n2c(c1C(=O)NC(C)c1ccco1)CCN(C(=O)c1ccc(F)cc1Cl)CC2 (stereo not drawn)	none
CCN(CC)CCCN(c1ccccc1)C1Cc2ccccc2C1	MARV entry inh 3.5µM, Lassa entry 8.9µM
COC1=CC2C(=O)C(C(c3ccccc3)C2C)C1(C)O (stereo not drawn)	none
C[C@@]12CC[C@H](O)C[C@@H]1CC[C@H]1[C@@H]2C[C@@H](O)[C@]2(C)[C@@H](C3=CC(=O)OC3)CC[C@]12O	MARV entry inh 1.41µM, Lassa entry 3.55µM
Nc1nccc(-c2c(-c3ccc(F)cc3)ncn2C2CCNCC2)n1	MARV entry inh inconclusive
O=C(CC(=O)c1ccccc1)c1ccccc1	none
COc1ccc(/C(=C\C(=O)O)c2nccc3cc(OC)c(OC)cc23)cc1OC	none
CC[C@@H]1CN2CCc3cc(OC)c(OC)cc3[C@H]2C[C@@H]1C[C@@H]1NCCc2cc(O)c(OC)cc21	MARV entry inh inconclusive, Lassa entry 0.35µM
COC(=O)c1ccc(CN2C(=O)[C@@]3(CC(C)=CC[C@@H](C)O3)c3ccccc32)cc1	none
CN(C)C1CCc2[nH]c3ccc(NC(=O)c4ccc(F)cc4)cc3c2C1 (stereo not drawn)	MARV entry inh 11µM
O=C1NCN(c2ccccc2)C12CCN(CC1COc3ccccc3O1)CC2 (stereo not drawn)	none
CCn1c(C)nc2cc(NS(=O)(=O)c3ccccc3)cc(C(=O)N3C[C@@H](C)O[C@@H](C)C3)c21	none
O=C(c1ccccc1C(F)(F)F)N1CCOc2c(cc(-c3nc4ccccc4s3)cc2OC2CCOC2)C1 (stereo not drawn)	none
COc1ccc2[nH]c(S(=O)Cc3ncc(C)c(OC)c3C)nc2n1 (stereo not drawn)	Lassa entry inconclusive
